From PubChem BioAssay
The list is not random: actives were taken first. Their share in the collection is about 2.7%.
TMEM16A inh = blocks the mouse calcium-activated chloride channel TMEM16A | normalized B-score (activity score, 25-100; higher = stronger inhibition) at 10 µM | Q8BHY3 | HEK293 TMEM16A/YFP iodide influx fluorescence, ionomycin | 310,000 tested, 1.2% active;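 active = ratio plate-corrected score three or more library SD toward inhibition, starting fluorescence score within five deviations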;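 note: score derived from kinetic fluorescence span divided by baseline fluorescence per well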
PP5 primary = PP5 (human) phosphatase inhibition; P53041; inhibition, % at 6.7 µM; purified PP5c, OMFP substrate fluorescence; 320,000 tested, 0.18% active;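 active = inhibition above the campaign's mean inhibition across all tested compounds plus 3 SD, cut at about 9.5% in these data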;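 note: 0% = DMSO only and 100% = 100 µM cantharidin control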
PP1 counter = counter-screen for PP5 inhibitors: inhibitors of human PP1-alpha; AID 2235; 320,000 tested, 0.9% active; inhibition, % at 6.7 µM; purified PP1alpha, OMFP fluorescence; P62136;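 active = inhibition above the mean inhibition of all tested compounds plus 3 SD, computed separately for each screening campaign, cut at about 15% in these data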
Target sequence (P62136 whole entry, looked up): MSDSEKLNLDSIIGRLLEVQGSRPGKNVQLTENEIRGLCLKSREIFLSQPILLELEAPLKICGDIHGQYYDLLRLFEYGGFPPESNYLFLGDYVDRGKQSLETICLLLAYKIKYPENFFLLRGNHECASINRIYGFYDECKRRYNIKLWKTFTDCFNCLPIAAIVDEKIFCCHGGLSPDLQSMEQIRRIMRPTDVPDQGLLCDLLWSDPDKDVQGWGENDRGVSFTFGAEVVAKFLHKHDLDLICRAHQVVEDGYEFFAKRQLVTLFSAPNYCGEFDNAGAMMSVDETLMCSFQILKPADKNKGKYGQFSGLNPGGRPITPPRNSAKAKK
DNA FID counter = counter-screen for HCV NS3 helicase inhibitors: DNA intercalator displacement; DNA fluorescent intercalator displacement, fluorescence; inhibition, % at 7.9 µM; 290,000 tested, 0.17% active; in the data active = inhibition above about 37%;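 note: 0% = vehicle and 100% = reference compound; higher means more ethidium bromide displaced from hairpin DNA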
ANO1 activ = mouse TMEM16A channel activation, primary screen; Q8BHY3; HEK293 TMEM16A/YFP-H148Q/I152L, iodide quench fluorescence; hits give low values; B-score at 10 µM; 340,000 tested, 0.3% active;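 active = fluorescence-ratio B-score plate-corrected deviation score at least 3 library SD below zero, with starting fluorescence score within 5 deviations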;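 note: channel opened by trigger with iodide after compound preincubation; score built on the fluorescence ratio of max minus min over baseline; more negative score means more quench and so TMEM16A activation or potentiation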
PREPL inhibitor = human PREPL enzyme inhibition | inhibition, % at 5.96 µM | AID 2751 | recombinant PREPL, fluorescence polarization activity-based probe | Q4J6C6 | 320,000 tested, 0.68% active; in the data active = inhibition above about 43%;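 note: 0% = enzyme with DMSO and 100% = wells lacking enzyme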
TMEM16A reconf = re-confirmation of mouse TMEM16A chloride channel inhibitors. inhibition, % at 10 µM. HEK293 TMEM16A/YFP-H148Q, iodide quench fluorescence; ionomycin added to raise cell calcium. shares compounds with TMEM16A inh. 2,300 tested, 39% active;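 active = mean duplicate percent inhibition, scaled so buffer wells are 0 and the reference blocker 100, over three buffer SD above buffer mean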
HEK293 Ca mobil = alters calcium mobilization in TMEM16A HEK293 cells, counter-screen; TMEM16A/YFP HEK293, Fluo4 calcium mobilization; 2,300 tested, 2% active; shares compounds with TMEM16A inh; calcium response (% of ionomycin), % at 10 µM;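 active = duplicate-averaged calcium signal over 20% of the ionomycin maximum, relative to buffer baseline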;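 note: each well's signal is peak minus trough fluorescence divided by its pre-addition baseline; 0% = buffer wells and 100% = ionomycin wells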
Parental YFP cnt = parental YFP-HEK293 iodide quench counter-screen activity; 2,300 tested, under 10 active; AID 652233; YFP ratio F(max-min)/F0 at 10 µM; ionomycin; shares compounds with TMEM16A inh;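 active = yellow fluorescent protein signal ratio exceeding the buffer control mean by over 5 SD of those controls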;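 note: ratio is mean of duplicate wells from kinetic YFP trace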
ClC-1 rat inh = rat ClC-1 inhibition, TMEM16A specificity screen; shares compounds with TMEM16A inh; CHO ClC-1-YFP, iodide influx fluorescence quench; iodide control reads 0, buffer control 100; ratio percent, % at 10 µM; 2,300 tested, under 10 active; AID 652236;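 active = duplicate-mean ratio percent above the mean of iodide-only control wells, which defines zero, plus 5 of their SD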;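 note: higher percent means stronger block of ClC-1 iodide influx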
The depositor's hits bear a star; i = inactive; · = not tested or not shown.

SMILES | TMEM16A inh | PP5 primary | PP1 counter | DNA FID counter | ANO1 activ | PREPL inhibitor | TMEM16A reconf | HEK293 Ca mobil | Parental YFP cnt | ClC-1 rat inh
CC(=O)OC1CC(C)N(C(=O)c2ccccc2)c2ccc(C)cc21 (stereo not drawn) | 100* | -0.9 | 0.8 | -23.4 | i | -5.1 | i | i | -1.06 | -5.0
Cc1ccc(S(=O)(=O)Nc2ccccc2N2CCOCC2)cc1 | i | -1.1 | 0.2 | -32.0 | i | 10.9 | · | · | · | ·
O=C(Nn1c(O)c(C=C2N=c3ccccc3=N2)sc1=S)c1cccc(Cl)c1 | 25* | 3.3 | -4.2 | 16.2 | i | 13.6 | i | i | -0.812 | -6.0
COC(=O)c1ccc(-c2noc(CN(C)Cc3ccncc3C)n2)cc1 | 25* | -0.6 | 2.4 | -17.4 | i | -11.5 | i | i | -0.966 | -4.0
Cc1ccc2c(CN3CCC(C)CC3)cc(=O)oc2c1C | i | · | · | -10.1 | i | · | · | · | · | ·
CCOC(=O)c1ccc(-n2[nH]c(-c3ccccc3)cc2=O)cc1 | 100* | 2.4 | 8.9 | -5.0 | i | 7.8 | i | i | -0.889 | -4.0
CCCCC1CC(C)(C(=O)CSc2nc3ccccc3s2)OC1=O (stereo not drawn) | 100* | 3.0 | 5.0 | -21.4 | i | -7.2 | 30.0%* | i | -1.01 | -2.5
COCCNc1nc(SCc2ccccc2)nc2sc3c(c12)CCC3 | i | 3.7 | 3.0 | -10.4 | i | 23.1 | · | · | · | ·
Cc1ccc(NC(=O)c2ccc3c(=O)n4c(nc3c2)CCC4)cc1S(=O)(=O)N(C)C | · | · | · | · | i | · | · | · | · | ·
O=C1C=C(c2cccc3c2sc2ccccc23)C[C@@H](c2ccc(F)cc2)C1 | · | 1.4 | -3.5 | · | i | -10.2 | · | · | · | ·
O=C(Nc1cccc(S(=O)(=O)N2CCCCC2)c1)c1ccccc1NS(=O)(=O)c1ccc(F)cc1 | 100* | 8.7 | 10.0 | -7.0 | i | 8.6 | 39.5%* | i | -1 | -11.5
Cc1ccc(C(=O)O/N=C2\CC3CCC2(C)C3(C)C)cc1 (stereo not drawn) | 25* | -0.6 | -2.6 | -13.2 | i | 10.2 | i | i | -1.12 | -3.5
COc1ccc(-n2c(=O)cc(N3CCN(c4ccccc4F)CC3)[nH]c2=O)cc1 | 25* | -2.6 | -4.9 | -16.0 | i | 8.1 | i | i | -1 | -5.5
CCOC(=O)C1CCCN(S(=O)(=O)c2ccc3c(c2)CC(C)N3C(=O)C2CC2)C1 (stereo not drawn) | i | 0.1 | -3.2 | -50.7 | i | 4.6 | · | · | · | ·
CCCC(=O)Nc1c2c(nn1-c1ccc(C)cc1)CS(=O)(=O)C2 | 100* | -2.6 | 1.4 | -2.3 | i | 1.9 | i | i | -1.01 | -10.0
CSc1nc2ccc(NS(=O)(=O)c3cccc(Cl)c3Cl)cc2s1 | 100* | 2.4 | -2.9 | -7.0 | i | -22.9 | 62.0%* | i | -0.921 | -15.5
O=C(Nc1cc(C(F)(F)F)ccc1Cl)C(Sc1ccccn1)c1ccccc1 (stereo not drawn) | 25* | 2.1 | 1.9 | 1.0 | i | 10.7 | i | i | -0.914 | -0.5
COc1ccc(NC(=O)CC2C(=O)N(C)C(=S)N2Cc2ccco2)cc1 (stereo not drawn) | i | -0.9 | -0.9 | -3.5 | i | 13.0 | · | · | · | ·
Cc1ccc(NC(=O)c2ccccc2NS(=O)(=O)c2ccc(F)cc2)cc1S(=O)(=O)N1CCCCC1 | 25* | 4.4 | 13.9 | -11.4 | i | 8.3 | 45.0%* | i | -0.902 | -15.5
O=C(O)c1cccc2c1C(=O)c1cccc3snc-2c13 | i | 1.5 | -2.9 | 1.7 | i | 2.0 | · | · | · | ·
CCCC(=O)Nc1ccc(-c2nc3ncccc3o2)cc1 | i | · | · | -14.2 | i | · | · | · | · | ·
CCOC(=O)C1(CCCc2ccccc2)CCN(CCCn2cccn2)CC1 | i | -2.3 | -2.5 | 13.8 | i | -18.7 | · | · | · | ·
CC(CNC(=S)Nc1cc(F)cc(F)c1)CSc1ccc(Cl)cc1 (stereo not drawn) | 25* | 2.9 | 0.5 | -10.2 | i | -19.4 | 43.5%* | i | -1.02 | -15.5
COc1ccccc1NC(=O)CN1CCN(CC(=O)Nc2ccc(F)cc2)CC1 | i | -0.9 | 0.8 | -6.6 | i | 9.4 | · | · | · | ·
Cc1ccc(-c2noc(C3CCCN(C(=O)c4c(F)cccc4F)C3)n2)cc1 (stereo not drawn) | i | 1.9 | -2.3 | -16.3 | · | 4.1 | · | · | · | ·
SMILES | TMEM16A inh | PP5 primary | PP1 counter | DNA FID counter | ANO1 activ | PREPL inhibitor | TMEM16A reconf | HEK293 Ca mobil | Parental YFP cnt | ClC-1 rat inh
CC(=O)Nc1ccc(SCC(=O)Nc2ccc(Cl)cn2)cc1 | i | -0.2 | -3.1 | -7.9 | i | -13.2 | · | · | · | ·
CC(/C=C1\SC(=S)N(C(C(=O)O)c2ccccc2)C1=O)=C\c1ccccc1 (stereo not drawn) | 100* | -2.9 | 3.9 | -20.5 | i | 9.1 | 71.5%* | i | -1.01 | -68.0
Cc1cc(C(=O)CSc2nc(N)cc(=O)[nH]2)c(C)n1CC1CCCO1 (stereo not drawn) | · | · | · | · | i | 6.7 | · | · | · | ·
CCCc1cc(C(=O)Nc2cccc(Cl)c2C)no1 | 25* | -0.2 | 1.7 | -17.8 | i | 12.3 | i | i | -1.03 | -3.5
O=C(CN1CCC(c2nc3ccccc3[nH]2)CC1)Nc1ccc2c(c1)OCO2 | 100* | 0.9 | -1.0 | 9.0 | i | 5.4 | i | i | -1.24 | -1.5
CC(C)c1ccc(OC(=O)c2ccc3c(=O)n4c(nc3c2)CCC4)cc1 | i | 1.8 | 4.8 | · | i | 9.9 | · | · | · | ·
Cc1cccc(NC(=O)c2cccc(NC(=O)c3ccco3)c2)c1C | i | 1.1 | -4.6 | · | i | 11.2 | · | · | · | ·
CC(C)Cc1ccc(CN2CCCC(NC(=O)c3ccnn3C)C2)cc1 (stereo not drawn) | 25* | -0.6 | -3.8 | 2.1 | i | -7.8 | i | i | -1.24 | -8.0
COc1ccccc1N1CCN(C(=O)c2sc3nc(-c4ccc(F)cc4)cn3c2C)CC1 | 25* | 2.3 | 3.1 | -39.6 | i | 5.6 | i | i | -0.917 | -7.0
Cc1sc2ncnc(N3CCN(S(=O)(=O)c4ccc(F)cc4)CC3)c2c1C | 100* | 3.6 | 0.3 | -35.8 | i | -17.3 | i | i | -0.985 | -10.5
CCC(C)/C(C)=N/NC(=O)CNS(=O)(=O)c1ccc([N+](=O)[O-])cc1 (stereo not drawn) | i | 0.6 | -6.9 | 3.4 | i | 3.9 | · | · | · | ·
